# Experimental data from PubChem BioAssay (Tox21).
# Several values for one entry are separate records, joined by “and”; a condition that tells them apart may be missing. Identical values can stand only once. Records with an inconclusive call do not appear. Some structures have more than one record in an assay (separate samples or runs), and their calls can disagree. Activity calls are given as the source filed them. Calls come from the whole dose curve; as a rule, active = well fitted activation curve with a large enough effect in the repeat runs; inconclusive = weak or mixed curves; inactive = flat fitted curve, though single readings scatter.
# Experiment: A CellTox Green Cytotoxicity Assay to monitor cytotoxicity in HepG2 cells - 16 hour (AID 1224876); note: nearly all actives have a fitted effect of over 45% in size
# Conditions: CellTox Green fluorescence; series mostly up to 76.8 µM; cytotoxicity increase: at the top concentration
# From the text: National Center for Advancing Translational Sciences [NCATS]
# NIH Chemical Genomics Center [NCGC]
# U.S. Environmental Protection Agency [EPA]
# National Institutes of Environmental Health Sciences [NIEHS]
# National Toxicology Program [NTP]
# Cell-based models are critical for drug discovery. Determining the natural cytotoxic effects resulting from test compounds is an essential research activity. A CellTox Green Cytotoxicity Assay to monitor cytotoxicity in real time of continues cell culture during 40 hours of the compound treatment was used to screen Tox21 10K library compounds in HepG2 cells. CellTox Green Cytotoxicity Assay is a nonlytic, homogeneous, biofluorescent method to measure cytotoxicity in cell culture after experimental manipulation. The assay system uses a proprietary asymmetric cyanine dye that is excluded from viable cells but preferentially stains the dead cell's DNA. […] Viable cells produce no appreciable increases in fluorescence. Therefore, the fluorescence signal produced by the binding interaction with dead cell DNA is proportional to cytotoxicity.
# The mixture of HepG2 cell suspension and reagents were dispensed at 600cells/6 ul/well in 1536-well tissue culture treated black solid bottom plates using a Multidrop dispenser. After the assay plates were incubated at a 37 C/5% CO2 incubator for 5 hours, 23 nL of compounds dissolved in DMSO, positive and negative controls was transferred to the assay plate by a pintool work station. The plates were incubated at 37 C for 40 hours. The fluorescence intensity were measured at 0h, 8h, 16h, 24h, 32h and 40h time points using ViewLux plate reader during compound treatment.
# % is set by controls: 0 for no effect and ±100 for the full control effect; potency is the fitted concentration of half-maximal effect.
Compound,Potency,cytotoxicity increase
CCCCCCCOC(=O)c1ccc(O)cc1,inactive and 38.9 µM (active),–
Cc1ccc(CCn2c3c(c4cc(Cl)ccc42)CN(C)CC3)cn1,–,26.2% [at 35.3 µM] (inactive)
CCc1c(C(=O)O)c(=O)cnn1-c1ccc(Cl)cc1,–,-8.68% (inactive)
CNC(=O)c1cc(Oc2ccc(NC(=O)Nc3ccc(Cl)c(C(F)(F)F)c3)cc2)ccn1,–,12.6% [at 35.3 µM] (inactive)
O=C1NC2CCCCN2C12CCN(CCCN1c3ccccc3CCc3ccc(Cl)cc31)CC2 (stereo not given),23.9 µM (active),–
CC(=O)Nc1ccc(O)cc1,inactive,–
CN(C)CCCN1c2ccccc2Sc2ccc(C(F)(F)F)cc21,23.9 µM (active),–
COc1cccc(OC)c1O,–,-5.69% (inactive)
CCOC(=O)N1CCC(=C2c3ccc(Cl)cc3CCc3cccnc32)CC1,–,21% (inactive)
Clc1nc2ccccc2s1,–,-4.22% (inactive)
C=C(C)C(=O)OCCC[Si](Cl)(Cl)Cl,–,-12.1% (inactive)
CCOCN(C(=O)CS(=O)(=O)O)c1c(C)cccc1CC,–,-12.6% (inactive)
CCCCOCC,–,-20.5% (inactive)
N#CSCSc1nc2ccccc2s1,54.9 µM (active),–
CCCCCCCCCCCCOC(=O)c1cc(O)c(O)c(O)c1,48.8 µM (active) and 38.9 µM (active),–
O=C(O)c1cccc(Cl)n1,–,24.8% (inactive)
O=C1OC(=O)c2cccc3cccc1c23,–,-6.17% (inactive)
Cc1cc2c(C(C)C)c(O)c(O)c(C=O)c2c(O)c1-c1c(C)cc2c(C(C)C)c(O)c(O)c(C=O)c2c1O,–,13.4% [at 35.3 µM] (inactive)
CN(C)CCN1CCOCC1,–,-9.22% (inactive)
C(=C/c1ccccc1)/c1ccccc1,–,7.77% (inactive)

Compound,Potency,cytotoxicity increase
CCCCCCOc1cc(C)c(O)c(C)c1C,24.8 µM (active),–
c1ccc2c(c1)CCC2,–,7.53% (inactive)
CC(C)(C)c1cc(CCC(=O)NCCCCCCNC(=O)CCc2cc(C(C)(C)C)c(O)c(C(C)(C)C)c2)cc(C(C)(C)C)c1O,–,-6.11% (inactive)
CN(C)c1ccc(N=Nc2ccccc2C(=O)O)cc1,–,-11.2% (inactive)
O=Nc1ccc(NO)cc1,–,-11.3% (inactive)
C/C=C/CO,–,6.77% (inactive)
CCN(CC)c1ccc(N)cc1,–,20.2% (inactive)
CCc1cccc(C)c1,–,-12.5% (inactive)
COc1ccc2sc(C(=O)Nc3nnn[nH]3)c(OC(C)C)c2c1,–,-1.42% (inactive)
CCCCCCCC/C=C/CCCOC(C)=O,–,9.7% (inactive)
O=CC1CC1,–,-5.88% (inactive)
CC(C)c1cccc(C(C)C)c1N1C(=O)c2ccc(O)cc2C1=O,24.5 µM (active),–
Brc1ccccn1,–,-9.53% (inactive)
CCC1(c2cnc[nH]2)Cc2ccccc2C1,–,-3.14% [at 35.3 µM] (inactive)
CCc1ccc(O)c(C(C)(C)C)c1,43.6 µM (active),–
CC1CNCC(C)O1 (stereo not given),–,-9.5% (inactive)
CCO[Si](C)(C)OCC,–,0.084% (inactive)
Oc1ccc(-c2ccccc2)c(Cl)c1,49 µM (active),–
CCOC(=O)CC(C)O (stereo not given),–,1.66% (inactive)
CCCCOC(=O)C(C)CC (stereo not given),–,0.134% (inactive)
